Source: the supplement of paper PMC13380429

System: Vero E6 infected with SARS-CoV-2
Assay: inhibition of SARS-CoV-2 cytopathic effect; higher = more antiviral protection, active = above 15
Conditions: 48 h

Measured: inhibition of SARS-CoV-2 cytopathic effect

CNc1ncc2cc(-c3cc(NC(=O)NCCC(C)(C)C)c(F)cc3C)c(C)nc2n1
inactive: 1 nM 0.87% | 8.33 nM 1.85% | 100 nM 5.54% | 833.33 nM -4.43% | 10000 nM -8.15%

COc1cc2c(NC3CCN(C)CC3)nc(N3CCCN(C)CC3)nc2cc1OCCCN(C)C
inactive: 1 nM 2.93% | 8.33 nM 3.22% | 100 nM 3.09% | 833.33 nM 3.57% | 10000 nM 4.51%

COc1ccc(C2=N[C@@H](c3ccc(Cl)cc3)[C@@H](c3ccc(Cl)cc3)N2C(=O)N2CCNC(=O)C2)c(OC(C)C)c1 [nutlin-3]
inactive: 1 nM 1.71% | 8.33 nM 1.61% | 100 nM 5.23% | 833.33 nM 5.08% | 10000 nM 3.38%

O=C(NCCO)c1cc(C(=O)NCCO)cc(C(=O)NCCO)c1
inactive: 1 nM -0.77% | 8.33 nM -1.01% | 100 nM -1.2% | 833.33 nM -1.25% | 10000 nM 0.61%

COc1cccc(CCc2ccccc2OCC[C@@H]2C[C@@H](O)CN2C)c1
inactive: 1 nM 2.39% | 8.33 nM 4.9% | 100 nM 14.7% | 833.33 nM -9.02% | 10000 nM -0.59%

Cc1cccc(-c2nn3c(c2-c2ccnc4ccc(C(N)=O)cc24)CCC3)n1
inactive: 1 nM 0.85% | 8.33 nM -0.43% | 100 nM -0.97% | 833.33 nM -0.85% | 10000 nM -1.59%

CC(=O)O[C@@H]1CC[C@@]2(C)[C@@H](CC[C@]3(C)[C@@H]2C(=O)C=C2[C@@H]4[C@@H](C)[C@H](C)CC[C@]4(C)CC[C@]23C)[C@@]1(C)C(=O)O [acetyl-11-keto-beta-boswellic-acid]
inactive: 1 nM -1.38% | 8.33 nM -3.19% | 100 nM -1.26% | 833.33 nM -0.71% | 10000 nM -0.995%

CCCN(CCC)CCc1ccc(OC)c(OCCc2ccccc2)c1
inactive: 1 nM -1.09% | 8.33 nM -0.82% | 100 nM 0.93% | 833.33 nM 0.13% | 10000 nM -2.05%

COc1cc2ncnc(Nc3ccc(F)c(Cl)c3)c2cc1OCCCN1CCOCC1 [gefitinib]
inactive: 1 nM -1.32% | 8.33 nM -0.45% | 100 nM -4.25% | 833.33 nM -11.2% | 10000 nM -22.2%

CCc1cccc2c3c([nH]c12)C(CC)(CC(=O)O)OCC3 (stereo not given) [etodolac]
inactive: 1 nM -3.24% | 8.33 nM -2.14% | 100 nM -2.22% | 833.33 nM -1.67% | 10000 nM -0.69%

COc1ccc(S(=O)(=O)Nc2cccnc2Nc2ccc(O)cc2)cc1
inactive: 1 nM 1.18% | 8.33 nM 4.25% | 100 nM 1.28% | 833.33 nM 0.22% | 10000 nM 1.62%

CC1(C)S[C@@H]2[C@H](N3C(=O)[C@@H](c4ccccc4)NC3(C)C)C(=O)N2[C@H]1C(=O)O [hetacillin]
inactive: 1 nM -0.32% | 8.33 nM 0.69% | 100 nM 0.82% | 833.33 nM 2.11% | 10000 nM 2.77%

C=CCN1C[C@H](C)N([C@H](c2ccc(C(=O)N(CC)CC)cc2)c2cccc(O)c2)C[C@H]1C
inactive: 1 nM 0.51% | 8.33 nM 2.94% | 100 nM -0.07% | 833.33 nM -0.38% | 10000 nM -1.22%

Cc1cccc(C(C)c2c[nH]cn2)c1C (stereo not given) [medetomidine]
inactive: 1 nM 0.12% | 8.33 nM -1.31% | 100 nM -1.87% | 833.33 nM -1.95% | 10000 nM -1.68%

CC(C)c1ccc(C(=O)c2cccs2)c(SCCCCCCCCN(C)C)n1
active: 10000 nM 68.5%
inactive: 1 nM -1.33% | 8.33 nM 0.45% | 100 nM 2.39% | 833.33 nM 1.71%

CCOC(=O)c1ccc(-c2ccc(OC(=O)N(C)Cc3cccc(-c4ccncc4)c3)cc2)cc1
inactive: 1 nM 2.8% | 8.33 nM -0.08% | 100 nM 3.06% | 833.33 nM 4.52% | 10000 nM 4.58%

O=C1NCCc2[nH]c(-c3ccncc3)cc21
inactive: 1 nM -0.31% | 8.33 nM -0.69% | 100 nM -1% | 833.33 nM -0.56% | 10000 nM -3.45%

CCCCC[C@H](O)/C=C/[C@H]1[C@H](O)CC(=O)[C@@H]1C/C=C\CCCC(=O)O [dinoprostone]
inactive: 1 nM -2.72% | 8.33 nM 0.16% | 100 nM -4.2% | 833.33 nM 0.3% | 10000 nM 0.05%

N[C@@H]1[C@H]2CN(c3nc4c(cc3F)c(=O)c(C(=O)O)cn4-c3ccc(F)cc3F)C[C@@H]12 [trovafloxacin]
inactive: 1 nM -8.03% | 8.33 nM -6.09% | 100 nM -4.83% | 833.33 nM -0.82% | 10000 nM -1.33%

CCn1cc(C(=O)O)c(=O)c2cc(F)c(N3CCNCC3)nc21 [enoxacin]
inactive: 1 nM 4.58% | 8.33 nM 2.38% | 100 nM 0.25% | 833.33 nM -2.16% | 10000 nM 0.56%

c1ccc(Cn2c(-c3ccc(OC[C@H](C4CCNCC4)n4c(-c5ccccc5)nc5ccccc54)cc3)nc3ccccc32)cc1 [deltarasin]
inactive: 1 nM -4.79% | 8.33 nM -0.65% | 100 nM -1.55% | 833.33 nM -1.93% | 10000 nM -33.6%

Cn1c(Nc2ccc(C(F)(F)F)cc2)nc2cc(Oc3ccnc(-c4ncc(C(F)(F)F)[nH]4)c3)ccc21
inactive: 1 nM 0.79% | 8.33 nM 1.69% | 100 nM 0.4% | 833.33 nM 0.16% | 10000 nM 4.48%

CCN[C@H]1C[C@H](C)S(=O)(=O)c2sc(S(N)(=O)=O)cc21 [dorzolamide]
inactive: 1 nM -0.7% | 8.33 nM -3.23% | 100 nM -4.56% | 833.33 nM -1.92% | 10000 nM -1.06%

CNC[C@H](O)[C@@H](O)[C@H](O)[C@H](O)CO [meglumine]
inactive: 1 nM -10% | 8.33 nM -10.3% | 100 nM -6.44% | 833.33 nM -11.4% | 10000 nM -10.1%

N#C/C(=C\c1ccc(O)c(O)c1)C(N)=O [tyrphostin-AG-99]
inactive: 1 nM 3.54% | 8.33 nM 0.59% | 100 nM -0.43% | 833.33 nM 3.25% | 10000 nM 0.46%

CCC(C)CCCC(=O)N[C@@H](CCN)C(=O)N[C@H](C(=O)N[C@@H](CCN)C(=O)N[C@H]1CCNC(=O)[C@H]([C@@H](C)O)NC(=O)[C@H](CCN)NC(=O)[C@H](CCN)NC(=O)[C@H](CC(C)C)NC(=O)[C@@H](CC(C)C)NC(=O)[C@H](CCN)NC1=O)[C@@H](C)O (stereo not given in full) [colistin]
inactive: 1 nM 0.955% | 8.33 nM -0.06% | 100 nM 3.56% | 833.33 nM 0.76% | 10000 nM -2.41%

CNS(=O)(=O)Cc1ccc2[nH]cc(CCN(C)C)c2c1 [sumatriptan]
inactive: 1 nM 1.16% | 8.33 nM 0.24% | 100 nM 1.25% | 833.33 nM 0.28% | 10000 nM -0.08%

OCc1ccccc1O [salicyl-alcohol]
inactive: 1 nM -0.86% | 8.33 nM -1.41% | 100 nM 0.06% | 833.33 nM 4.76% | 10000 nM 0.29%

Cc1[nH]c2ccc(O)cc2c1CCN [2-methyl-5-hydroxytryptamine]
inactive: 1 nM -3.47% | 8.33 nM -2.58% | 100 nM -4.33% | 833.33 nM -12.8% | 10000 nM -2.37%

Cc1ccc(-n2nc(C(C)(C)C)cc2NC(=O)NCc2cc(F)ccc2Oc2ccc3c(cnn3CCO)c2)cc1 [pexmetinib]
inactive: 1 nM -0.97% | 8.33 nM -3.1% | 100 nM 0.01% | 833.33 nM 5.81% | 10000 nM 3.62%

O=C(O)CCC(=O)c1ccc(-c2ccccc2)cc1 [fenbufen]
inactive: 1 nM -1.6% | 8.33 nM 2.58% | 100 nM -0.25% | 833.33 nM -2.57% | 10000 nM -2.49%

CN[C@H]1CC[C@@H](c2ccc(Cl)c(Cl)c2)c2ccccc21
inactive: 1 nM -7.46% | 8.33 nM 3.54% | 100 nM 8.81% | 833.33 nM -0.02% | 10000 nM 12.1%

C[C@@H]([C@@H](O)c1ccc(O)cc1)N1CCC(O)(c2ccccc2)CC1 [traxoprodil]
inactive: 1 nM 4.34% | 8.33 nM -0.79% | 100 nM -2.83% | 833.33 nM 1.39% | 10000 nM -1.06%

CN1CCC(NC(=O)c2cc(-c3c(O)cc(O)cc3Oc3ccc([N+](=O)[O-])cc3)on2)CC1
inactive: 1 nM 0.32% | 8.33 nM 0.21% | 100 nM 3.95% | 833.33 nM -1.5% | 10000 nM -5.98%

COc1cc2nccc(Oc3ccc(NC(=O)NC4CC4)c(Cl)c3)c2cc1C(N)=O [lenvatinib]
inactive: 1 nM -1.78% | 8.33 nM -0.25% | 100 nM -0.32% | 833.33 nM -0.03% | 10000 nM 8.44%

CN(C(=O)Cc1ccc(Cl)c(Cl)c1)[C@H](CN1CCCC1)c1ccccc1
active: 10000 nM 34.8%
inactive: 1 nM 4.62% | 8.33 nM 6.47% | 100 nM 6.09% | 833.33 nM -0.24%

COc1cc2c(cc1OC)[C@@H](Cc1cc(OC)c(OC)c(OC)c1)[N+](C)(CCCOC(=O)CC/C=C/CCC(=O)OCCC[N+]1(C)CCc3cc(OC)c(OC)cc3[C@H]1Cc1cc(OC)c(OC)c(OC)c1)CC2 (stereo not given in full) [mivacurium]
inactive: 1 nM -2.73% | 8.33 nM -1.95% | 100 nM 2.74% | 833.33 nM 3.32% | 10000 nM 0.83%

Cc1cc(C)c(S(=O)(=O)n2cc(C)cc2C)c(C)c1
inactive: 1 nM -0.12% | 8.33 nM -0.02% | 100 nM 2.14% | 833.33 nM 0.3% | 10000 nM -1.17%
